In paper PMC5540273 (PLoS ONE, 2017):
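Also: KINOMEscan kinase panel screen.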

The compounds below were run on ROCK2. Conditions: concentration: 1 μM, replicates: in singlicate; n = 1.
`O=C(Nc1cccc(-c2nn3ccccc3c2-c2ccnc(Nc3cccc(C(F)(F)F)c3)n2)c1)c1c(F)cccc1F` [GSK292658] was tested, and the “%Inh” value was 1%. With `Cl.Cl.NCC(NCc1ccc(-c2ccnc3[nH]ccc23)s1)c1ccccc1` (centres unmarked) [GSK1321565] the “%Inh” value was 99.4%. With `CCn1c(-c2nonc2N)nc2c(C#CC(C)(C)O)nc(OC[C@H](N)c3ccccc3)cc21` [GSK943949] the “%Inh” value was 91.9%. For `COCCOCCOc1cc2ncc3c4ccc(C#N)cc4[nH]c3c2cc1OC`, the “%Inh” value was 99.2%. With `Clc1ccc(-c2nn3ncccc3c2-c2ccnc(Nc3ccc4c(c3)OCCO4)n2)cc1` [GW829116] the “%Inh” value was 0%. In the case of `COc1cccc(NC(=O)NC2CCN(c3ccnc(Nc4cc(OC)c(OC)c(OC)c4)n3)C2)c1` (centres unmarked) [GSK1379763], the “%Inh” value was 9%. In the case of `COc1cccc(C(=O)Nc2cccc(Oc3ccc4nc(NC(=O)C5CC5)cn4n3)c2)c1`, the “%Inh” value was 0%. With `CN(C)Cc1ccc(-c2ccc3c(Nc4ccc(Oc5ccccn5)cc4)ccnc3c2)o1` [GW567148] the “%Inh” value was 11%. With `Nc1ncc(-c2cccnc2)c2scc(-c3ccc4c(c3)CCN4C(=O)Cc3ccccc3)c12` [GSK683281] the “%Inh” value was 6%. With `COc1ccc(Nc2nccc(NCCNC(=O)c3cc4ccccc4s3)n2)cc1` [GSK1379896] the “%Inh” value was 28%. For `O=C(Nc1n[nH]c2nc(-c3ccc(O)cc3)ccc12)C1CC1` [SB-710363], the “%Inh” value was 0%. In the case of `O=C(Nc1cccc(-c2nn3ccccc3c2-c2ccnc(Nc3cccc(F)c3)n2)c1)c1c(F)ccc(F)c1Cl` [GSK357952], the “%Inh” value was 18%. `CN1CCN(Cc2cccc(-c3ccc4c(Nc5ccc(Oc6ccccc6)cc5)ccnc4c3)c2)CC1` [GW578342] was tested, and the “%Inh” value was 20%. In the case of `COc1cc(Nc2nccc(N3CCC(NC(=O)Nc4cccc(C(C)=O)c4)C3)n2)cc(OC)c1OC` (centres unmarked) [GSK1379753], the “%Inh” value was 7%. For `c1ccc(Oc2ccc(Nc3ccnc4cc(-c5ccc(CNCCN6CCOCC6)o5)ccc34)cc2)nc1` [GW567145], the “%Inh” value was 40%. `CC(C)c1nc(-c2cccc(NS(=O)(=O)c3c(F)cccc3F)c2F)c(-c2ccnc(Nc3ccc(N4CCOCC4)nc3)n2)s1` [GSK2008607] was tested, and the “%Inh” value was 0%. In the case of `C[C@@H](Oc1cc(-n2cnc3cc(-c4ccnc(NCCS(C)(=O)=O)c4)ccc32)sc1C(N)=O)c1ccccc1Cl` [GSK907232], the “%Inh” value was 0%. `Cn1cc(-c2[nH]c3cc(NC(=O)[C@H](N)C4CCCCC4)cc4c3c2C=NNC4=O)cn1` was tested, and the “%Inh” value was 91.8%. `CCS(=O)(=O)c1ccc(OC)c(Nc2nccc(-c3c(-c4cccc(NC(=O)c5c(F)cccc5F)c4)nn4ncccc34)n2)c1` [GSK326180] was tested, and the “%Inh” value was 18%. For `Cl.NC(=O)c1cccc(Nc2nccc(Nc3ccc(Oc4c(Cl)cccc4Cl)c(Cl)c3)n2)c1` [GW659009], the “%Inh” value was 10%. In the case of `Nc1ncc(-c2ccc3nccc(-c4ccncc4)c3c2)cc1S(=O)(=O)N1CCOCC1` [GSK1627798], the “%Inh” value was 0%. In the case of `Cn1cc(-c2ccc3c(c2)CCN3C(=O)Cc2cccc(Cl)c2)c2c(N)ncnc21` [GSK2606590], the “%Inh” value was 40%. With `CC(C)(C)c1ccc2nccc(Nc3cccc(O)c3)c2c1` [GW856795] the “%Inh” value was 30%. For `CC(=O)Nc1nc2cnc(Nc3cc(NC(=O)c4cccc(C5(C#N)CC5)c4Cl)ccc3C)nc2s1`, the “%Inh” value was 0%. In the case of `COc1cc(Nc2nccc(N3CCC(NC(=O)c4cc5ccccc5s4)C3)n2)cc(OC)c1OC` (centres unmarked) [GSK1379760], the “%Inh” value was 14%. With `Cc1occc1-c1ncc(OC[C@@H](N)Cc2c[nH]c3ccccc23)cc1-c1ccc2[nH]nc(C)c2c1.O=C(O)C(F)(F)F` [GSK682037] the “%Inh” value was 79%. For `C[C@@H]1CC[C@@H](C(=O)Nc2ccccc2)CN1c1cc(-c2ccc3c(N)n[nH]c3c2)nc(N)n1` [GSK2286062], the “%Inh” value was 35%. With `O=c1[nH]cc(-c2ccc(N3CCOCC3)cc2)c2sc(-c3cn[nH]c3)cc12` [GSK2276055] the “%Inh” value was 0%. In the case of `COc1cccc(C2=C(Nc3ccc(Cl)c(C(=O)O)c3)C(=O)NC2=O)c1` [SB-390769], the “%Inh” value was 12%.
